Hit rate of the full screen: of about 190,000 compounds, about 930 (0.49%) were called active. Some of the results follow. Potency and affinity values are given separately. Values without a mark were called inactive.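 The calls were made as follows: active = z-score of insulin promoter reporter brightness in nuclei below -3 at 5 µM, with at least 500 cells counted; inconclusive = wells with under 500 cells, flagged as toxic or sparse; inactive = the rest.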
Assay: decrease of insulin promoter-GFP reporter – imaging, high-content screening, mouse beta cells (AID 1628)
Settings: MIN6 insulin promoter GFP reporter, at 5 µM, stronger effect = lower value

Row | SMILES | z-score
1 | Cc1ccc(C2(C(F)(F)F)N=C3Sc4cc(C)ccc4N3C(=O)N2)cc1 (stereo not drawn) | 3.48
2 | CCC(C)NS(=O)(=O)c1ccc(OCC(=O)N2CCC(C)CC2)cc1 (stereo not drawn) | 0.84
3 | CCCOc1ccc(Cn2cnc3ccccc32)cc1 | -5.58 (active)
4 | CC1=C(C(=O)OCc2ccccc2)C(c2ccccc2)NC(=O)N1CCCCCC(=O)O (stereo not drawn) | -5.52 (active)
5 | COc1ccc2c(c1)NC(c1ccc(N(C)C)cc1)c1cccn1-2 (stereo not drawn) | 12
6 | CCOC(=O)N1CCC(N2Cc3cccc(C(=O)N4CCN(c5cccc(C)c5C)CC4)c3C2=O)CC1 | 2.62
7 | Cc1cc(=O)oc2cc(OCC(=O)OCC(=O)NC3CC3)ccc12 | 3.8
8 | CCOC(=O)c1ccc2c(c1)nc(C1CCN(S(=O)(=O)c3cccs3)CC1)n2CC | -4.13 (active)
9 | Cc1cc(C)cc(NC(=O)/C=C/c2ccc([N+](=O)[O-])s2)c1 | 5.99
10 | Cc1cc(C)nc(NC2=NCC(=O)N2c2ccc(Cl)cc2)n1 | -3.4 (active)
11 | COc1ccc(C2CC(C(F)(F)F)n3nc(C(=O)NCc4cn(C)nc4C)c(Cl)c3N2)cc1 (stereo not drawn) | -9.71 (active)
12 | Cc1[nH]c2ccccc2c1/C=N/Nc1ccc([N+](=O)[O-])cc1 | 13.9
13 | COc1ccc(NC(=S)N(CCCN2CCC(C)CC2)Cc2cccs2)cc1 | 1.67
14 | CC(C)CN1C(=O)/C(=C/c2c(N3CCc4ccccc4C3)nc3ccccn3c2=O)SC1=S | 16.9
15 | CN1CCN(c2ccccc2NC(=O)c2ccc(N3CCCC3)c([N+](=O)[O-])c2)CC1 | -3.01 (active)
16 | CSc1c(C#N)c(N)nc2sc(C(=O)c3ccc(Cl)c(Cl)c3)c(N)c12 | 5.56
17 | Cc1cccc(Oc2nccc(C(F)(F)F)c2C(=O)Nc2ccc(F)cc2F)c1 | 3.57
18 | CCc1c(C)nc2ncnn2c1N1CCC(C(=O)N2CCN(c3ccc(F)cc3)CC2)CC1 | -3.04 (active)
19 | O=C(O)CCC(=O)N1CC=C(c2ccccc2)CC1 | -3.14 (active)
20 | COC(=O)c1ccc(NC(=O)CSc2nc3cccnc3n2C)cc1 | -4.12 (active)
21 | CCCS(=O)(=O)N1CCC(C(=O)N2CCOCC2)CC1 | 4.02
22 | CCN(CC)c1ccc(/C=C/C(=O)c2ccc(Br)cc2)cc1 | 8.04
23 | Fc1ccc(C2NCCn3cccc32)cc1 (stereo not drawn) | 3.94
24 | CCOc1cc(C)c(S(=O)(=O)Nc2ccc3cn[nH]c3c2)cc1C | 4.24

Row | SMILES | z-score
25 | CC(C)COC(=O)c1nnsc1NC(=O)Nc1ccccc1 | -3.85 (active)
26 | CC(C)(C)S(=O)(=O)c1ccccc1C(=O)O | -1.55
27 | CC(C)(C)NC(=S)N/N=C\c1ccc(-c2ccc([N+](=O)[O-])cc2)o1 | 14.4
28 | O=C(C1=C[C@H](C2CC2)C[C@H](OCCCCO)O1)N1CCN(Cc2ccccc2)CC1 | 3.72
29 | N#C/C(C(=O)c1ccccc1)=C1/SC=C(N)N1c1ccccc1 | 5.96
30 | O=C(/C=C/c1cn(CC(O)CN2CCCCCC2)c2ccccc12)c1cccs1 (stereo not drawn) | 5.06
31 | C/C(=N\NC(=O)c1cc(-c2cccs2)nc2ccccc12)c1ccccn1 | -6.25 (active)
32 | CCc1cc(C(=O)Cc2cnn(-c3ccccc3)c2)c(O)cc1O | 0.58
33 | CN(C)c1ccc(/C=C2\C(=N)N3C(=NC2=O)Sc2cc(S(C)(=O)=O)ccc23)cc1 | 3.93
34 | CCNc1c(N)c(=O)oc2ccccc12 | -0.02
35 | COC(=O)Cc1c(C)nc2nc(NCc3ccccc3OC)[nH]n2c1=O | 4.27
36 | COC(=O)c1sc2nc(-c3ccccc3)nc(N3CCN(C)CC3)c2c1C | -4.28 (active)
37 | Cc1nn(C)c(C)c1S(=O)(=O)N(CC(=O)Nc1nccs1)c1ccc(C(C)C)cc1 | 3.98
38 | Cc1ccnc(N2C(=O)c3cccc4c([N+](=O)[O-])ccc(c34)C2=O)c1 | 3.14
39 | O=C(Nn1c(-c2ccccc2)nc2ccccc2c1=O)c1ccco1 | -0.06
40 | CN1CCN(CC(=O)Nc2sc3c(c2C#N)CCC(C(C)(C)C)C3)CC1 (stereo not drawn) | -3.27 (active)
41 | COc1cc2c3nnc(-c4ccccc4)c-3cn(Cc3ccccc3F)c2cc1OC | 12.9
42 | Cc1ccc(C)c(Cn2c(C)nc3c(sc(=S)n3-c3ccccc3)c2=O)c1 | 2.17
43 | CC(=O)Oc1cc2cccc(OC(C)=O)c(=O)c2c(OC(C)=O)c1OC(C)=O | -0.38
44 | Cc1sc2ncnc(N3CCCCC3C)c2c1C (stereo not drawn) | -4.4 (active)
45 | COc1ccc(Cc2nnc(NC(=O)Cc3cccs3)s2)cc1 | 3.48
46 | Cc1ccc(OCCN2CCN(C(=O)CCC(=O)Nc3nnc(C)s3)CC2)cc1 | 0.99
47 | Cc1sc2nc(-c3cccs3)nc(N3CCCN(C)CC3)c2c1C | -3.73 (active)
48 | O=C(CSc1ccc2ccccc2c1)NCCc1ccc(O)c(O)c1 | -3.3 (active)

Source: PubChem BioAssay AID1628 (Sanford-Burnham Center for Chemical Genomics, 2009)
